According to the supplement of paper PMC10849652:
The full data set covers some 7,900 targets. This sample favours those with a hit. About 0.6% of all pairs of compound and target were hits.

Assays:
Experiment in all cases: log2 fold change, soluble protein after heating vs DMSO (PISA); higher = thermal stabilisation; K562 cells, 10 uM, 30 min; active = over 0.2 and 3.5 SD of the protein, either way, in both replicates (recomputed)
[1] = compound: CN1CCN(CCOc2cc(OC3CCOCC3)c3c(Nc4c(Cl)ccc5c4OCO5)ncnc3c2)CC1 [saracatinib]
How it was run: (§1)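 For each measurement, 10 μM compound was applied for 30 min to K562 cells at 2×10^6 cells/mL. Aliquots were heated for 3 min across 48°C-58°C, pooled, and extracted in PBS with 0.5% NP-40 at 4°C; the supernatant after 21,000xg for 90 min was soluble protein. This was quantified by TMTpro 16plex LC-MS/MS with channel sums equalised, and thermal stability was reported relative to control samples from duplicates, on a log2 fold-change scale.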

[2] = compound: CN1CCN(c2nc(C3=C(c4c[nH]c5ccccc45)C(=O)NC3=O)c3ccccc3n2)CC1 [sotrastaurin]
How it was run: as §1

[3] = compound: CN1CC[C@H](c2c(O)cc(O)c3c(=O)cc(-c4ccccc4Cl)oc23)[C@H](O)C1 [alvocidib]
How it was run: as §1

[4] = compound: CN1CCc2c(c3ccccc3n2Cc2ccc(C(=O)NO)cc2)C1 [Tubastatin A]
How it was run: as §1

[5] = compound: CNC(=O)C1=CC=CC=C1NC2=NC(=NC=C2Cl)NC3=C(C=C(C=C3)N4CCOCC4)OC
How it was run: as §1

[6] = compound: CNC(=O)c1ccc(Nc2ncc(C(F)(F)F)c(NCc3nccnc3N(C)S(C)(=O)=O)n2)cc1 [defactinib]
How it was run: as §1

[7] = compound: CNCc1ccc(-c2[nH]c3cc(F)cc4c3c2CCNC4=O)cc1 [rucaparib]
How it was run: as §1

[8] = compound: CNc1nc(-c2ccc3c(N)n[nH]c3c2)cc(N2C[C@@H](C(=O)NC3CCCCC3)CC[C@H]2C)n1
How it was run: as §1

[9] = compound: COC(=O)N[C@@H](C)CNc1nccc(-c2cn(C(C)C)nc2-c2cc(Cl)cc(NS(C)(=O)=O)c2F)n1 [encorafenib]
How it was run: as §1

[10] = compound: COC(=O)[C@H](CCSC)NC(=O)C1=C(C=C(C=C1)NC[C@H](CS)N)C2=CC=CC=C2
How it was run: as §1

[11] = compound: COC1=CC=C(C=C1)CN2C=CC3=C2C=C(C=C3)C(=O)NO
How it was run: as §1

[12] = compound: CON(C)C(=O)N1N=C(c2cc(F)ccc2F)S[C@@]1(CCCN)c1ccccc1 [filanesib]
How it was run: as §1

[13] = compound: CO[C@H]1C[C@@H]2CC[C@@H](C)[C@@](O)(O2)C(=O)C(=O)N2CCCC[C@H]2C(=O)O[C@H]([C@H](C)C[C@@H]2CC[C@H](n3cnnn3)[C@H](OC)C2)CC(=O)[C@H](C)/C=C(\C)[C@@H](O)[C@@H](OC)C(=O)[C@H](C)C[C@H](C)/C=C/C=C/C=C/1C [zotarolimus]
How it was run: as §1

[14] = compound: COc1cc(C(=O)O)ccc1NC(=O)[C@@H]1N[C@@H](CC(C)(C)C)[C@](C#N)(c2ccc(Cl)cc2F)[C@H]1c1cccc(Cl)c1F [idasanutlin]
How it was run: as §1

[15] = compound: COc1cc(Nc2ncc3c(n2)-c2ccc(Cl)cc2C(c2c(F)cccc2OC)=NC3)ccc1C(=O)O [alisertib]
How it was run: as §1

[16] = compound: COc1cc2nc(-c3cc(F)ccc3O)nc(N[C@@H]3CNC[C@H]3C(C)(C)O)c2cc1OC
How it was run: as §1

[17] = compound: COc1cc2ncnc(Nc3ccc(F)c(Cl)c3)c2cc1OCCCN1CCOCC1 [gefitinib]
How it was run: as §1

[18] = compound: COc1cccc2cc(-c3nc([C@H]4CC[C@H](C(=O)O)CC4)n4ncnc(N)c34)[nH]c12
How it was run: as §1

[19] = compound: CS(=O)(=O)CCNCc1ccc(-c2ccc3ncnc(Nc4ccc(OCc5cccc(F)c5)c(Cl)c4)c3c2)o1 [lapatinib]
How it was run: as §1

[20] = compound: CS(=O)(=O)N1CCN(Cc2cc3nc(-c4cccc5[nH]ncc45)nc(N4CCOCC4)c3s2)CC1 [pictilisib]
How it was run: as §1

Measured: log2 fold change

PDCD4 (UniProt Q53EL6)
Chain of UniProt Q53EL6 (Q53EL6 whole entry, looked up): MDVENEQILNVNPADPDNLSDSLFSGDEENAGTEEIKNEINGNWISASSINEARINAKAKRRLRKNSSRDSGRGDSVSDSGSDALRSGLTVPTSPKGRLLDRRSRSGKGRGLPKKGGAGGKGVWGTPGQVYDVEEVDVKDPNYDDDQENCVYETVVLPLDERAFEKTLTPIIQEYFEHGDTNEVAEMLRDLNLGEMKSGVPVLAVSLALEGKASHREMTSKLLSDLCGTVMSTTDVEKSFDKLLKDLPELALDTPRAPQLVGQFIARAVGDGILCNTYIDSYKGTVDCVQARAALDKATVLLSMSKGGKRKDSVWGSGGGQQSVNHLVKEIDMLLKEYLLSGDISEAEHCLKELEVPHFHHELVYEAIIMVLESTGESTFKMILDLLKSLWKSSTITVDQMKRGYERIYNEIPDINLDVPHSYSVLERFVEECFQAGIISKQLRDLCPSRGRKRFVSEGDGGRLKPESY
inactive: [1] -0.008 | [2] 0.138 | [3] -0.113 | [4] 0 | [5] 0.177 | [6] -0.243 | [7] -0.113 | [8] 0.114 | [9] 0.073 | [10] -0.097 | [11] 0.055 | [12] -0.153 | [13] 0.251 | [14] -0.161 | [15] -0.025 | [16] 0.018 | [17] 0.057 | [18] 0.16 | [19] 0.032 | [20] 0.083

PPT1 (UniProt P50897)
active: [12] -0.241
inactive: [1] -0.007 | [2] 0.029 | [3] 0.005 | [4] -0.038 | [5] 0.024 | [6] 0.024 | [7] 0.047 | [8] -0.019 | [9] -0.023 | [10] -0.002 | [11] 0.021 | [13] -0.043 | [14] 0.005 | [15] -0.041 | [16] -0.041 | [17] -0.03 | [18] 0.074 | [19] -0.038 | [20] 0.052

PPM1G (UniProt O15355)
Chain of UniProt O15355 (O15355 whole entry, looked up): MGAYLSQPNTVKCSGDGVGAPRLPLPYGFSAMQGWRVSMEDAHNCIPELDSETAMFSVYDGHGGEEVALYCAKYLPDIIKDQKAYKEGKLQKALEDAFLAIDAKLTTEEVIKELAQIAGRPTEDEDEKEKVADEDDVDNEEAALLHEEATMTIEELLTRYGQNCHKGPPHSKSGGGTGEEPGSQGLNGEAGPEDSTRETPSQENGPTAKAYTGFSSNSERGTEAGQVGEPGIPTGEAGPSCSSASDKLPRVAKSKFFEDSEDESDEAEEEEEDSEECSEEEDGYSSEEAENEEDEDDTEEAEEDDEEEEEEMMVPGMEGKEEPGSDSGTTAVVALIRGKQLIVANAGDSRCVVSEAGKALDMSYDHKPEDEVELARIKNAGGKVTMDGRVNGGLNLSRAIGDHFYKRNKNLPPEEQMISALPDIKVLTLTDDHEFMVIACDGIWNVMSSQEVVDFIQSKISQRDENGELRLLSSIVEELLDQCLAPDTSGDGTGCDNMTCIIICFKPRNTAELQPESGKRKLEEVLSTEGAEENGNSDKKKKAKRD
inactive: [1] -0.086 | [2] -0.213 | [3] -0.165 | [4] 0.187 | [5] 0.108 | [6] -0.226 | [7] -0.088 | [8] -0.038 | [9] 0.085 | [10] -0.104 | [11] -0.011 | [12] 0.014 | [13] 0.028 | [14] 0.066 | [15] 0.019 | [16] 0.081 | [17] 0.044 | [18] -0.089 | [19] -0.052 | [20] 0.093

PSMB4 (UniProt P28070)
Chain of UniProt P28070 (P28070 whole entry, looked up): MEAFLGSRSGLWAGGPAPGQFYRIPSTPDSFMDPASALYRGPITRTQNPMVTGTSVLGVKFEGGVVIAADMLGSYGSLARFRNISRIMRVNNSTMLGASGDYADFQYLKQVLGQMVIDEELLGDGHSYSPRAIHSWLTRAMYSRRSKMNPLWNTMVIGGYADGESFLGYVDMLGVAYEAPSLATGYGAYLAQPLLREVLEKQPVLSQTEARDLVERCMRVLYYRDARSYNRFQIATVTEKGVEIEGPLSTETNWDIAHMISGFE
inactive: [1] -0.012 | [2] 0.026 | [3] 0.078 | [4] -0.002 | [5] -0.031 | [6] 0.038 | [7] 0.019 | [8] -0.032 | [9] 0.011 | [10] 0.006 | [11] -0.033 | [12] 0.034 | [13] -0.011 | [14] -0.012 | [15] -0.031 | [16] -0.074 | [17] -0.038 | [18] 0.005 | [19] 0.03 | [20] -0.026

PHKG2 (UniProt P15735)
Chain of UniProt P15735 (P15735 whole entry, looked up): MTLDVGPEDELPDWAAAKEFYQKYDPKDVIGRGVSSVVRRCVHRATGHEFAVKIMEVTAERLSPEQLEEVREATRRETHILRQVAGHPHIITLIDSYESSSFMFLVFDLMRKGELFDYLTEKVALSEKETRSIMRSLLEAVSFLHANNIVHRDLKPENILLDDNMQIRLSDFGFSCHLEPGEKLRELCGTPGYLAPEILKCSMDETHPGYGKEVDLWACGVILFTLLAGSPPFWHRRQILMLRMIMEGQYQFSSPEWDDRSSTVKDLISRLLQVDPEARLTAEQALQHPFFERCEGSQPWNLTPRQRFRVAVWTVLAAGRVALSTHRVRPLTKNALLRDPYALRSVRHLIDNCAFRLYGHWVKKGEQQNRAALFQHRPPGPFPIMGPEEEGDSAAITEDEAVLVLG
inactive: [1] 0.002 | [2] -0.071 | [3] -0.069 | [4] 0.029 | [5] 0.167 | [6] 0.026 | [7] -0.032 | [8] 0.1 | [9] 0.181 | [10] -0.025 | [11] 0.014 | [12] -0.01 | [13] -0.051 | [14] 0.007 | [15] -0.026 | [16] 0.219 | [17] -0.063 | [18] 0.015 | [19] 0.105 | [20] -0.055

PSMC1 (UniProt P62191)
Chain of UniProt P62191 (P62191 whole entry, looked up): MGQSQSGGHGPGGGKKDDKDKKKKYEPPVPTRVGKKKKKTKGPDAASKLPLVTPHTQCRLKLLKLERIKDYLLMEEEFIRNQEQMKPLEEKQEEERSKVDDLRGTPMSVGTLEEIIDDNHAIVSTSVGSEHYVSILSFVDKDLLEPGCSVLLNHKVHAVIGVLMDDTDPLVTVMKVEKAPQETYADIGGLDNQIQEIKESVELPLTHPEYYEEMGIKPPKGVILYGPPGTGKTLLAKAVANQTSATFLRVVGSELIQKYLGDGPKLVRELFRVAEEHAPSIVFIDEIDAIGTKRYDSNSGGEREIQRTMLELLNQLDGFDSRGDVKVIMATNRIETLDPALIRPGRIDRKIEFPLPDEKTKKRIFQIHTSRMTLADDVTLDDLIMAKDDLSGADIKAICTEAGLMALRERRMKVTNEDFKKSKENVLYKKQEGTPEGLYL
inactive: [1] -0.062 | [2] -0.022 | [3] 0.057 | [4] -0.009 | [5] -0.019 | [6] 0.083 | [7] 0.043 | [8] 0.024 | [9] 0.022 | [10] -0.001 | [11] -0.062 | [12] 0.03 | [13] -0.013 | [14] 0.009 | [15] -0.049 | [16] -0.018 | [17] -0.05 | [18] -0.015 | [19] 0.054 | [20] -0.006

PRKCB isoform 2 (UniProt P05771)
active: [2] -0.343
inactive: [1] -0.006 | [3] -0.014 | [4] -0.004 | [5] 0.012 | [6] -0.03 | [7] 0.001 | [8] -0.03 | [9] 0.031 | [10] -0.001 | [11] -0.011 | [12] -0.022 | [13] 0.046 | [14] -0.028 | [15] -0.051 | [16] 0.035 | [17] 0.001 | [18] -0.036 | [19] -0.008 | [20] 0.035

PRPF38B (UniProt Q5VTL8)
inactive: [1] 0.011 | [2] -0.006 | [3] -0.073 | [4] -0.027 | [7] -0.08 | [8] -0.039 | [9] 0.015 | [10] 0.044 | [11] -0.004 | [12] 0.163 | [13] 0.016 | [14] 0.039 | [15] -0.09 | [16] 0.083 | [17] 0.002 | [18] 0.043 | [19] 0.027 | [20] 0.065
active: [5] -0.287 | [6] -0.27

PPP1R35 (UniProt Q8TAP8)
inactive: [1] 0.034 | [2] -0.011 | [3] -0.03 | [4] 0.035 | [5] -0.029 | [6] -0.007 | [7] 0.019 | [8] -0.109 | [9] 0.072 | [10] 0.052 | [11] 0.003 | [12] 0.026 | [13] -0.004 | [14] 0.196 | [15] -0.003 | [16] -0.125 | [17] 0.027 | [18] 0.083 | [19] 0.011 | [20] -0.068

PLCG1 isoform 2 (UniProt P19174)
Chain of UniProt P19174 (P19174 whole entry, looked up): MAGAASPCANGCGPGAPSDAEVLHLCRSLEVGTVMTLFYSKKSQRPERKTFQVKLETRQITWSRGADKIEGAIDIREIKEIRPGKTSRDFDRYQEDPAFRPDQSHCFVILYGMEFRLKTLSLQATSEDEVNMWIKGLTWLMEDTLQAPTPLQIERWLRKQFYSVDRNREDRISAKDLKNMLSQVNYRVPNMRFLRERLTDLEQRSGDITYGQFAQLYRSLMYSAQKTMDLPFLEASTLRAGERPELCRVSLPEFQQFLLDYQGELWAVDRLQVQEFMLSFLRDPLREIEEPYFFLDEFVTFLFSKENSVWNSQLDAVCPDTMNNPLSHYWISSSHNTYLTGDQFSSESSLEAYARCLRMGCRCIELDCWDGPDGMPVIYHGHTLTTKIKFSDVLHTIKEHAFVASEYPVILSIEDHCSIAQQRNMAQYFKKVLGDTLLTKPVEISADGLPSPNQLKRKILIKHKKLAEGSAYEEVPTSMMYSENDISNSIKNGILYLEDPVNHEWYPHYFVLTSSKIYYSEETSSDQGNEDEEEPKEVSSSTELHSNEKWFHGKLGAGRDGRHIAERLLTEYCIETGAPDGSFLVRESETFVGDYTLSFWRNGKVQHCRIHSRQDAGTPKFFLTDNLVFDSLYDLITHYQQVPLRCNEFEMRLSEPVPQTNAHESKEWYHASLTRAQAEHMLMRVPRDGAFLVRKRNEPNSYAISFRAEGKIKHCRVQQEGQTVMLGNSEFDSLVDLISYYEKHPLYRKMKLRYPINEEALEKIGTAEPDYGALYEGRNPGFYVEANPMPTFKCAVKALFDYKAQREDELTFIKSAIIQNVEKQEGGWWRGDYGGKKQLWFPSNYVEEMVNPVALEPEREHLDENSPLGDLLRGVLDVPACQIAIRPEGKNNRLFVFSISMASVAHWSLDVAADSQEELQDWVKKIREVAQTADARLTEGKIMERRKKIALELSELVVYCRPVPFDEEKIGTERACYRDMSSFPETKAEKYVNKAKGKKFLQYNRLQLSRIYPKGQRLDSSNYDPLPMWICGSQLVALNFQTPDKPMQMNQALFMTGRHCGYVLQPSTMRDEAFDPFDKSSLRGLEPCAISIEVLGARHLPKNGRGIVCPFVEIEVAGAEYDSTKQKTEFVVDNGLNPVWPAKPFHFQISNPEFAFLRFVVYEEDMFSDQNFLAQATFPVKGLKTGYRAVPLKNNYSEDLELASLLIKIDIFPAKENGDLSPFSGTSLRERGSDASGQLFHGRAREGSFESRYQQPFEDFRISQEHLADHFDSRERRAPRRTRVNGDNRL
inactive: [1] -0.131 | [2] -0.005 | [3] -0.007 | [4] 0.1 | [5] -0.048 | [6] -0.128 | [7] 0.088 | [8] 0.054 | [9] 0.012 | [10] -0.007 | [11] 0.104 | [12] -0.139 | [13] 0.038 | [14] 0.017 | [15] 0.05 | [16] 0.012 | [17] -0.047 | [18] 0.029 | [19] -0.003 | [20] 0.046

PLK1 (UniProt P53350)
active: [5] -2.06
inactive: [1] 0.034 | [2] -0.223 | [3] 0.14 | [4] -0.058 | [6] -0.165 | [7] 0.052 | [8] -0.008 | [9] 0.058 | [10] -0.013 | [11] 0.013 | [12] 0.068 | [13] -0.021 | [14] 0.014 | [15] 0.02 | [16] 0.092 | [17] -0.024 | [18] -0.133 | [19] 0.041 | [20] -0.072

POLR3B (UniProt Q9NW08)
inactive: [1] -0.056 | [2] -0.129 | [3] -0.074 | [4] -0.045 | [5] -0.004 | [6] -0.03 | [7] -0.032 | [8] -0.047 | [9] 0.039 | [10] -0.028 | [11] 0.026 | [12] 0.065 | [13] 0.075 | [14] 0.008 | [15] -0.086 | [16] 0.08 | [17] 0.105 | [18] -0.135 | [19] 0.008 | [20] -0.019

PAK4 (UniProt O96013)
Chain of UniProt O96013 (O96013 whole entry, looked up): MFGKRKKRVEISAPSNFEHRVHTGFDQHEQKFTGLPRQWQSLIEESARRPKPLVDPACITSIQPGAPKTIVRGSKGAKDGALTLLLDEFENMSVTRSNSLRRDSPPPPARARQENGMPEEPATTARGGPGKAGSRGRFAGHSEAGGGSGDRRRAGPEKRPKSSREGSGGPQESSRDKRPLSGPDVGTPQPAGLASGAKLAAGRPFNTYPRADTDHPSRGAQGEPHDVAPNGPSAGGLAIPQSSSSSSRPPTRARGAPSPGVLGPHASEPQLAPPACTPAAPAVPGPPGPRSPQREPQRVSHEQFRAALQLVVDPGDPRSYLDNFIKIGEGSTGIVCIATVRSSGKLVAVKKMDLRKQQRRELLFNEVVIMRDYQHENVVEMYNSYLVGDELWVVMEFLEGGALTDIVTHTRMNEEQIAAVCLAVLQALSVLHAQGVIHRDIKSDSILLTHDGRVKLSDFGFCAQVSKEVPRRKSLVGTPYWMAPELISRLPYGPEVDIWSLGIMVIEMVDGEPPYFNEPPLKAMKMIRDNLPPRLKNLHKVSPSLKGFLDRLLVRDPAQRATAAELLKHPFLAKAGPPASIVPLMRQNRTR
inactive: [1] -0.047 | [2] 0.098 | [3] -0.06 | [4] 0.005 | [5] -0.012 | [6] -0.017 | [7] -0.067 | [8] 0 | [9] 0.085 | [10] 0.03 | [11] -0.106 | [12] 0.068 | [13] 0.03 | [14] -0.021 | [15] 0.153 | [16] 0.195 | [17] 0 | [18] 0.075 | [19] -0.047 | [20] 0.072

PRKAR2B (UniProt P31323)
Chain of UniProt P31323 (P31323 whole entry, looked up): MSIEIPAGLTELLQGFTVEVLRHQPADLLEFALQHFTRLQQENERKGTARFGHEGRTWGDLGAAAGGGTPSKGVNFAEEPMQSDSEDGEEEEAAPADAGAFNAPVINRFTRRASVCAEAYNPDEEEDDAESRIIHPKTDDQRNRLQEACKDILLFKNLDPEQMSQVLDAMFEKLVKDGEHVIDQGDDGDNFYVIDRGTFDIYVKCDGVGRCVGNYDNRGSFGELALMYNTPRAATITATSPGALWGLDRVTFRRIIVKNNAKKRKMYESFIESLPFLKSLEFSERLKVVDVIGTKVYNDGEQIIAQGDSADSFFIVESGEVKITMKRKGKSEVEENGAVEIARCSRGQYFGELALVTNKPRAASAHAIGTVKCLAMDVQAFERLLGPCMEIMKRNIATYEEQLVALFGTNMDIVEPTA
inactive: [1] -0.024 | [3] -0.053 | [4] 0.02 | [5] -0.168 | [6] -0.191 | [7] 0.086 | [8] 0.014 | [9] 0.069 | [10] -0.004 | [11] -0.032 | [12] 0.06 | [13] 0.153 | [14] 0.05 | [15] -0.007 | [17] -0.026 | [18] -0.024 | [19] 0.048 | [20] -0.056
active: [2] -0.486 | [16] -0.63

PLA2G15 (UniProt Q8NCC3)
inactive: [1] -0.052 | [2] -0.095 | [3] 0.028 | [4] 0.036 | [5] 0.065 | [6] 0.012 | [7] -0.064 | [8] -0.036 | [9] 0.176 | [10] -0.018 | [11] -0.041 | [12] -0.076 | [13] -0.007 | [14] 0.01 | [15] 0.095 | [16] 0.03 | [17] 0.001 | [18] 0.056 | [19] -0.001 | [20] -0.01

PIGT (UniProt Q969N2)
Chain of UniProt Q969N2 (Q969N2 whole entry, looked up): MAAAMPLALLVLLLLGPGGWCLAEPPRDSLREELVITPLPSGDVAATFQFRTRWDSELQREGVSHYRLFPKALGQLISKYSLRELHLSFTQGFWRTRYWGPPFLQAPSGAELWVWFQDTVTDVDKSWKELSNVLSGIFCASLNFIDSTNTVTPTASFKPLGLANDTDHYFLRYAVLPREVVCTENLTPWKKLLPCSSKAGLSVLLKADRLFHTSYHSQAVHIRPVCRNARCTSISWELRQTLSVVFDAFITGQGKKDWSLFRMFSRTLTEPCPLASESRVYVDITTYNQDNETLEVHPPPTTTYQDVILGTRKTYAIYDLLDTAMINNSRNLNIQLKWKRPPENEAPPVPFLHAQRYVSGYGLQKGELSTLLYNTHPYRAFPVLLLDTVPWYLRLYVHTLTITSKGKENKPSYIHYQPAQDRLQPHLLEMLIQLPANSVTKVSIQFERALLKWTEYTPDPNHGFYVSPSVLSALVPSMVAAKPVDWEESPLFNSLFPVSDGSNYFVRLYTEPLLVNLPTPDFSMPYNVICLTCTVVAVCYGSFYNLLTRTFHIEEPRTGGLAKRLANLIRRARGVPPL
inactive: [1] -0.024 | [2] -0.023 | [3] -0.021 | [4] -0.052 | [5] 0.029 | [6] 0.012 | [7] -0.002 | [8] 0.013 | [9] 0.048 | [10] -0.015 | [11] -0.004 | [12] 0 | [13] 0.012 | [14] -0.02 | [15] -0.081 | [16] 0.046 | [17] -0.006 | [18] -0.013 | [19] 0.027 | [20] -0.007
